Screens as filed in PubChem BioAssay.
In the library only some 9.2% were active in any assay of this set; here they are far more common.
FLuc counter: firefly luciferase modulation, counter-screen for miR-21 project; P08659; Potency, µM (series often up to 57.5 µM), for inactives: top-dose activity change, negative = inhibition, most hits filed as inhibitors; purified FLuc, Km substrates, luminescence inhibition; 360,000 compounds, 6.9% hits;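 note: plate controls were vehicle for no effect and reference inhibitor for full effect; nearly all actives have a fitted effect of over 55% in size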
Target sequence (P08659 whole entry, looked up): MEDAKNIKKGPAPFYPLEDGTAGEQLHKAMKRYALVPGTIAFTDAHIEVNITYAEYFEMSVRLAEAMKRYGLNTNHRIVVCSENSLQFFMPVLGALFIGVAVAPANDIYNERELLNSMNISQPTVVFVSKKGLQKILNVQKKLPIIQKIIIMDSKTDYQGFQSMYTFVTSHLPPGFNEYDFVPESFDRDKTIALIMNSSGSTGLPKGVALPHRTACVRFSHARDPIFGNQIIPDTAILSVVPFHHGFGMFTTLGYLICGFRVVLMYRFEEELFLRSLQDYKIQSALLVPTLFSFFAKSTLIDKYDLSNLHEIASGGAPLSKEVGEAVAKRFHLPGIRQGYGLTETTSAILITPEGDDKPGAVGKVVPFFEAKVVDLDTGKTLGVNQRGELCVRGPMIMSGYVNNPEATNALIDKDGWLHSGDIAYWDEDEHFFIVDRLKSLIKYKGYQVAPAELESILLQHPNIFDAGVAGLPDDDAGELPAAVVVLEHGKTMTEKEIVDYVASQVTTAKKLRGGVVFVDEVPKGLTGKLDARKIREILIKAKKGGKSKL
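Purified P. pyralis luciferase, 10 nM final, with Km-level 10 uM D-luciferin and 10 uM ATP in 50 mM Tris acetate pH 7.5, 10 mM Mg acetate, 0.01% Tween-20, 0.05% BSA; 6-point qHTS titration about 60 µM downward; luminescence read.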
SMN2 splice enh: increases expression of the SMN2 splice variant; Potency, µM (series often up to 46.1 µM), without a hit: top-dose activity change, positive = activation, usual class: activators; HEK293 SMN2-luciferase splicing reporter, luminescence, 30-36 h; AID 1458; 210,000 compounds, 2.8% hits; note: % of control where 0% means no effect; nearly all actives have a fitted effect of over 55% in size
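qHTS luciferase splicing reporter: luminescence rises when SMN2 exon 7 is included in transfected HEK293 cells. Compound exposure lasted 30-36 h at 37C, with 4.5 mM final sodium butyrate as control, followed by a ONE-Glo read.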
NPC1 prom act: activates the NPC1 promoter; 320,000 compounds, 2.4% hits; Huh7 NPC1 promoter luciferase reporter, 24 h; Potency, µM (titrated, usually from 9.22 µM), without a hit: top-dose activation, usual class: activators; note: % of control where 0% means no effect; nearly all actives have a fitted effect of over 60% in size
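Luminescence read-out of NPC1 promoter-driven luciferase in stably transfected Huh7 cells; compounds delivered in DMSO and left 24 h at 37C, 5% CO2, qHTS titration format.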
ELG1 repair inh: inhibitors of ELG1-dependent DNA repair in HEK293T cells; 330,000 compounds, 2.3% hits; Potency, µM (series often up to 46.1 µM), for inactives: at the top dose activity change, negative = inhibition, hits mostly inhibitors; AID 504467; HEK293T ELG1-luciferase reporter, luminescence, 16 h; DNA damage induced by 5-fluorouridine; note: % is set by controls: 0 for no effect and ±100 for the full control effect; nearly all actives have a fitted effect of over 55% in size
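DMSO vehicle served as the neutral condition. Each well held 2,000 cells given 5-fluorouridine plus compound; after 16 hr at 37 °C/5% CO2, ONE-Glo was added and luciferase measured 30 min later.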
Rab9 promoter act: activates the Rab9 promoter | AID 485297 | 320,000 compounds, 2.8% hits | Potency, µM (titrated, usually from 9.22 µM), without a hit: at the top dose activation, negative = inhibition, usual class: activators | Huh7 Rab9 promoter-luciferase reporter, luminescence, 24 h; note: % of control where 0% means no effect; nearly all actives have a fitted effect of over 60% in size
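Quantitative HTS format; Huh7 Rab9-luciferase reporter cells (1500/well) receive compound 2 h post-plating, incubate 24 h at 37 °C, then get luciferase reagent for 10 min before luminescence reading.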
ELG1 genotoxic: induces genotoxicity in HEK293T cells with luciferase-tagged ELG1; HEK293T ELG1-luciferase reporter, luminescence, 16 h; 330,000 compounds, 1.3% hits; Potency, µM (doses to about 46 µM), inactives show top-dose activity change, positive = activation, most hits filed as activators; AID 504466; note: % of control where 0% means no effect; nearly all actives have a fitted effect of over 60% in size
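After overnight (16 hr) compound treatment at 37 °C, ELG1-luciferase HEK293T cells were lysed with ONE-Glo; luminescence quantified 30 min later at room temperature.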
The depositor's hits bear a star; [ ] = remark or other dose. Calls come from the whole dose curve; as a rule, active = well fitted curve in the direction sought with a large enough effect; inconclusive = small, poorly fitted or top-dose-only effect, or another doubt; inactive = no such curve, though single readings can be large; an effect the other way counts as inactive or inconclusive. Potency is the fitted concentration of half-maximal effect.

For COc1ccc2c(c1OC)C(=O)OC2N1C(=O)CC[C@H]1C(=O)Nc1ccc(F)cc1F (stereo partly drawn) the results were FLuc counter 0%, NPC1 prom act -2%, ELG1 repair inh -15%, Rab9 promoter act 0% and ELG1 genotoxic -3%.
`COc1ccc(S(=O)(=O)N2CCCCCC2)cc1C(=O)OCC(=O)NC1CCS(=O)(=O)C1` (stereo not drawn) gave ELG1 repair inh 15% and ELG1 genotoxic 2%.
`CCOc1ccc(C(=O)NCCCCNC(=O)c2ccc(OCC)cc2)cc1` gave FLuc counter inconclusive, NPC1 prom act 3.5µM*, ELG1 repair inh inconclusive, Rab9 promoter act inconclusive and ELG1 genotoxic inconclusive.
Screening COc1cc(-c2nc(-c3ccccc3)c(-c3ccc(Br)cc3)[nH]2)cc(OC)c1O returned FLuc counter -1% and SMN2 splice enh 8%.
Screening CC1CCN(c2nc3ccc(C(=O)NCc4ccc(Cl)cc4)cc3s2)CC1 returned FLuc counter 11µM* and SMN2 splice enh -57%.
Screening Cn1cccc1C(=O)N/N=C/c1c(Cl)cccc1Cl returned FLuc counter 11µM*, NPC1 prom act 2.5µM*, ELG1 repair inh inconclusive, Rab9 promoter act 2.8µM* and ELG1 genotoxic 16µM*.
`CC(Oc1ccc2c3c(c(=O)oc2c1)CCCC3)C(=O)NCc1ccncc1` (stereo not drawn) gave FLuc counter -6%, NPC1 prom act -1%, ELG1 repair inh inconclusive, Rab9 promoter act 1% and ELG1 genotoxic -6%.
O=C(Nc1ccc(Br)cc1)c1cnccn1 was read as FLuc counter inconclusive, SMN2 splice enh 22%, NPC1 prom act inconclusive, ELG1 repair inh inconclusive, Rab9 promoter act 3.5µM* and ELG1 genotoxic inconclusive.
Screening Cc1ccc2c(CN(C)Cc3cccc(F)c3)cc(=O)oc2c1 returned FLuc counter 11µM*, NPC1 prom act inconclusive, ELG1 repair inh inconclusive, Rab9 promoter act 21%[1.84 µM] and ELG1 genotoxic inconclusive.
For O=C(Nc1nccs1)c1cn2ccccc2n1 the results were FLuc counter 1.3µM*, NPC1 prom act 0.32µM*, ELG1 repair inh inconclusive, Rab9 promoter act 0.11µM* and ELG1 genotoxic inconclusive.
Screening O=C(c1cc(COc2ccc3ncccc3c2)on1)N1CCCCCC1 returned FLuc counter inconclusive, SMN2 splice enh -45%, NPC1 prom act -18%, ELG1 repair inh inconclusive, Rab9 promoter act -29% and ELG1 genotoxic 6%.
COc1ccccc1Nc1c2c(nc3ccccc13)CCC2 was read as FLuc counter 6%, NPC1 prom act -26%, ELG1 repair inh inconclusive, Rab9 promoter act -25% and ELG1 genotoxic -6%.
`Cc1ccc(C2=NC(=O)/C(=C/c3cc(O)c(O)c(Br)c3)S2)cc1` gave FLuc counter 8.5µM*, SMN2 splice enh -10%, NPC1 prom act -8%, ELG1 repair inh -12%, Rab9 promoter act -11% and ELG1 genotoxic -9%.
COc1cccc([C@@H]2Oc3ccc(OC)cc3C(=O)[C@H]2OC(=O)NCCc2ccc(OC)c(OC)c2)c1 was read as SMN2 splice enh 11µM*.
O=C(CNc1ccccc1Cl)N/N=C1\CCCc2ccccc21 was read as FLuc counter 1%, NPC1 prom act -5%, ELG1 repair inh inconclusive, Rab9 promoter act -17% and ELG1 genotoxic 7%.
Fc1ccc(-c2nnc(Cc3nnc(-c4ccc(F)cc4)o3)o2)cc1 was read as FLuc counter -1%, SMN2 splice enh -5%, NPC1 prom act -2%, ELG1 repair inh -15%, Rab9 promoter act 0% and ELG1 genotoxic -1%.
O=C(OCc1csc(-c2ccccc2)n1)c1cccs1 was read as FLuc counter 0.54µM*, SMN2 splice enh 14%, NPC1 prom act inconclusive, ELG1 repair inh inconclusive, Rab9 promoter act inconclusive and ELG1 genotoxic inconclusive.
For Cc1cc(C)c(OCC(=O)OC(C)C(=O)NC2CC2)c(C)c1 (stereo not drawn) the results were FLuc counter 3%, NPC1 prom act 1%, ELG1 repair inh 8%, Rab9 promoter act 7% and ELG1 genotoxic 3%.
c1ccc(-c2ccc(CN3CCSCC3)cc2)cc1 was read as FLuc counter 27µM*, NPC1 prom act 11%, ELG1 repair inh inconclusive, Rab9 promoter act 0% and ELG1 genotoxic 5%.
Screening CC1=C(C(=O)OC2CCCCCC2)C(c2ccc(Cl)cc2Cl)CC(=O)N1 (stereo not drawn) returned FLuc counter -3% and SMN2 splice enh -5%.
Screening Cc1nn(Cc2c(Cl)cccc2Cl)c(C)c1NC(=O)/C=C/c1cnn(C)c1C returned FLuc counter -1%, SMN2 splice enh -21%, NPC1 prom act -4%, ELG1 repair inh inconclusive, Rab9 promoter act 3% and ELG1 genotoxic -1%.
Cc1cc(C(=O)CSc2ccc(F)cc2)cc(C)c1OC(=S)N(C)C was read as FLuc counter 0.67µM*, SMN2 splice enh -51%, NPC1 prom act inconclusive, ELG1 repair inh inconclusive, Rab9 promoter act inconclusive and ELG1 genotoxic 1µM*.
For N#CC(=C1CCCC1)c1nc(-c2ccccc2O)cs1 the results were FLuc counter 1.3µM*, SMN2 splice enh inconclusive, NPC1 prom act 2.8µM*, ELG1 repair inh inconclusive, Rab9 promoter act 3.5µM* and ELG1 genotoxic 3.7µM*.
Screening CCc1cc(C=NC2CCCCC2)c(O)s1 returned FLuc counter inconclusive, SMN2 splice enh 18%, NPC1 prom act inconclusive, ELG1 repair inh inconclusive, Rab9 promoter act 3.5µM* and ELG1 genotoxic 13%.
O=C(O)/C=C/C(=O)Nc1nccs1 was read as FLuc counter 5%, NPC1 prom act -3%, ELG1 repair inh inconclusive, Rab9 promoter act 2% and ELG1 genotoxic 0%.
